# Compound activity from PubChem.
# In the library only some 2.8% were active in any assay of this set; here they are far more common.
# CBFb RUNX1 block: inhibitors of human CBF-beta and RUNX1 interaction; Q01196+Q13951; AlphaScreen CBFb-His/RUNX1-biotin binding, biochemical; Potency, µM (series often up to 59.8 µM), inactives show at the top dose activity, negative = inhibition, most hits filed as inhibitors; 230,000 tested, under 10 active; AID 1477; note: % of control where 0% means no effect
# Target sequence (Q01196 whole entry, looked up): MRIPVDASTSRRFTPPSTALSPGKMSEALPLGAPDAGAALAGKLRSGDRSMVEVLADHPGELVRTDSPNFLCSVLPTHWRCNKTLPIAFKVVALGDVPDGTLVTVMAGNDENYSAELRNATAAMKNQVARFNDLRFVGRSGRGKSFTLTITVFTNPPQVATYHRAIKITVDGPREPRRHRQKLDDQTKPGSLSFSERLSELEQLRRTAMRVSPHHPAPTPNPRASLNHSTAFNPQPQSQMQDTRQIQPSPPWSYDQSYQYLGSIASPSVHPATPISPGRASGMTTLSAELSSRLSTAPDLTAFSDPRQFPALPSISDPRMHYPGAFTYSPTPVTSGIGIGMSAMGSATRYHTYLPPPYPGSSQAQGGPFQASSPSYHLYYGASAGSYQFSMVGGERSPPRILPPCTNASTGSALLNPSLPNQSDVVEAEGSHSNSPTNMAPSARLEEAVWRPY
# Target sequence (Q13951 whole entry, looked up): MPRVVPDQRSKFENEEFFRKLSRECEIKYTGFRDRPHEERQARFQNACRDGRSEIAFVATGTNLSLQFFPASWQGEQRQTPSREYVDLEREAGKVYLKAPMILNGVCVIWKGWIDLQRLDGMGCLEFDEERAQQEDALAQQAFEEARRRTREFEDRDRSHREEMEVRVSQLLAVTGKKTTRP
#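 AlphaScreen proximity signal reports loss of binding between His-tagged CBF-beta and biotin-labelled RUNX1, each at 30 nM. Proteins are pre-associated for 20 minutes, compounds added for 15 minutes, then beads for 90 minutes, all at ambient temperature.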
# Integrin act MD: activators of alpha7 integrin expression for muscular dystrophy | alpha7betagal myoblasts, beta-gal FDG fluorescence, 48 h | Potency, µM (titrated, usually from 38.3 µM), inactives show at the top dose activation, usual class: activators | 0.064% of 350,000 active;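 note: potency is the fitted concentration of half-maximal effect; 100% = response of the positive control SU9516; nearly all actives have a fitted effect of over 60% in size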
#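 Alpha7betagal+/- myoblasts (passage 13) were plated 16-24 hr, then exposed to compounds (1:260 dilution of DMSO stock) for 48 hours at 37C. After MPER lysis, β-galactosidase reporter activity was read as FDG fluorescence (ex 480/em 540) after 30 minutes.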
# MBNL1-CUG inh: blocks human MBNL1 binding to CUG repeat RNA | Q9NR56 | TR-FRET MBNL1-His/biotin-(CUG)12 binding, 665/545 ratio | Potency, µM (series often up to 57.5 µM), without a hit: at the top dose activity change, negative = inhibition, most hits filed as inhibitors | 0.036% of 280,000 active | AID 2675; active = well fitted inhibition curve with a large enough effect in the signal ratio, with a control signal flat, not every such curve was filed as active; inconclusive = small, poorly fitted or top-dose-only effect, or effect the other way, or a change in a side signal; inactive = no such curve, though single readings can be large or run the other way; the % refers to the signal ratio; note: potency is the fitted concentration of half-maximal effect; % is set by controls: 0 for no effect and ±100 for the full control effect
#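 Compounds (final 92 nM to 58 uM) are added to His-tagged MBNL1 and biotin-(CUG)12, then terbium anti-His antibody and streptavidin-XL665 (5 nM final). After 60 min at room temperature, the 665/545 nm ratio is read.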
# D3 ag: agonists of human D3 dopamine receptor; AID 652048; D3R DiscoveRx beta-arrestin cells, luminescence, 90 min; max activation, %; 0.58% of 410,000 active; in the data active = max activation above about 30%; note: 0% is about no effect
#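 Agonist mode: compounds and dopamine controls were applied to plated cells for 90 min at 37 degrees C after an overnight attachment at 1500 cells/well. Luminescent read-out followed 30 - 60 minutes at room temperature with DiscoveRx detection reagent.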
# PTHR1 agonist: agonists of human PTHR1 parathyroid hormone receptor | HEK293 GP2 PTHR1 cells, GloSensor cAMP luminescence, 1 h | Potency, µM (top dose mostly 115 µM), without a hit: at the top dose activation, actives largely listed as activators | 0.075% of 410,000 active | AID 743266; note: potency is the fitted concentration of half-maximal effect; nearly all actives have a fitted effect of over 55% in size
#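 HEK-293-derived GP2 cells expressing PTHR1 and a GloSensor cAMP reporter, 3,000/well, plated overnight, given luciferin plus IBMX (each 0.5 mM as added) for 1 h at 37 °C, then compound for 1 h at 37 °C. Luminescence was read after 15 min at room temperature.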
# DRD3 antagonist: antagonists of human D3 dopamine receptor. P35462. D3R cells, DiscoveRx beta-arrestin luminescence, antagonist mode; hits give low values. max response, negative = inhibition, %. 2.5% of 360,000 active; in the data active = max response below about -50%; inconclusive = no clear call, values can overlap the other calls; note: % is set by controls: 0 for no effect and ±100 for the full control effect
#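 Cells expressing the human receptor were seeded at 1500 cells/well, incubated overnight at 37 degrees C in 5% CO2, then exposed to library compounds with dopamine controls for 90 minutes at 37 degrees C before luminescent detection.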
# * marks the source's active call; other numbers are inactive results; i = inactive; ? = inconclusive; . = not tested or not shown; ! = a repeat was not active; [ ] = remark or other dose. Unless noted, calls come from the whole dose curve; as a rule, active = well fitted curve in the direction sought with a large enough effect; inconclusive = small, poorly fitted or top-dose-only effect, or another doubt; inactive = no such curve, though single readings can be large; an effect the other way counts as inactive or inconclusive.
SMILES,CBFb RUNX1 block,Integrin act MD,MBNL1-CUG inh,D3 ag,PTHR1 agonist,DRD3 antagonist
O=C(c1ccc(S(=O)(=O)N2CCOCC2)cc1)N1CCN(c2cccc(Cl)c2)CC1,-9%,-24%,-18%,10,-31%,-69*
O=C(CS(=O)c1ccc(C(F)(F)F)cc1[N+](=O)[O-])Oc1ccc(Cl)cc1 (stereo not drawn),2%,-48%,?,-4,-58%[57.5 µM],-97*
O=c1cc(-c2ccc(F)cc2)nc(SCc2nc(-c3ccc(Cl)cc3)no2)[nH]1,.,.,.,-4,-19%,.
COc1ccc2ccccc2c1-c1sc(Nc2ccccc2)n[n+]1-c1ccc(F)cc1,.,-46%,4%,-62,-26%,-80*
O=C(NCCN1CCN(c2ccccc2)CC1)C1CCN(S(=O)(=O)c2cccs2)CC1,-2%,6%,-22%,46*,-10%,-27
C[C@H]1CN([C@@H](C)CO)C(=O)CCCn2nncc2CO[C@@H]1CN(C)S(=O)(=O)c1ccc(-c2ccccc2)cc1,.,-16%,.,2,-20%,10
CCS(=O)(=O)c1ccc(C(=O)Nc2ccccc2OC)c(Cl)c1Cl,-4%,14%,-4%,-2,?,-13
CCc1ccccc1NC(=O)c1ccc(=O)n(Cc2ccc(F)cc2)c1,.,.,.,2,-7%,.
Cc1cccc(C)c1-n1nnnc1C(c1ccnc2ccccc12)N1CCN(CC(=O)NC(C)C)CC1 (stereo not drawn),.,.,.,-6,-6%,-18
COc1cccc(CN2CCN(C3CCN(c4ccccc4F)CC3)CC2CCO)c1 (stereo not drawn),4%,4%,-3%,-33,-5%,-110*
O=C(NCCCN1CCCC1=O)C1CCCO1 (stereo not drawn),11%,-6%,2%,-4,i,8
O=c1cc(N2CCCCC2)c(-c2ccccc2)nn1Cc1c(Cl)cccc1Cl,-1%,-43%,-10%,-4,-19%,-69*
O=C(COc1ccc(Cl)cc1)N/N=C/CCc1ccccc1,-4%,-10%,-2%,-4,i,-60*
CCOC(=O)c1ccc(NC(=O)/C=C/c2cccs2)cc1,1%,8%,16%,8,-21%,5
CC(=O)c1sc(N/N=C/c2cccc(O)c2)nc1C,14%,16%,?,-7,-28%,-18
CCCN1CCc2c(sc(NC(=O)Cc3ccc(F)cc3)c2C(N)=O)C1,.,-33%,1%,-19,i,-59*
COc1cccc(CC(=O)N2CCCC(CO)(Cc3ccc(F)cc3F)C2)c1 (stereo not drawn),.,13%,0%,-3,-19%,-1
CCC(=O)O[C@]1(C(=O)CCl)[C@@H](C)C[C@H]2[C@@H]3C[C@H](F)C4=CC(=O)C=C[C@]4(C)[C@@]3(F)[C@@H](O)C[C@@]21C,.,.,.,5,.,.
COc1ccc(C(CNC(=O)c2cc3ccccc3cc2OC)N2CCCC2)cc1 (stereo not drawn),2%,-19%,17%,-10,i,-56*
CC(CCN1CCC(CN2C(=S)NCC2Cc2ccccc2)CC1)c1ccccc1 (stereo not drawn),.,-9%,.,-41,-17%,-63*
CCN(CC)C(=O)Nc1ccc(OCC(O)CNC(C)(C)C)c(C(C)=O)c1 (stereo not drawn),.,.,.,2,.,.
Cc1c(C(=O)N2CCc3ccccc3C2)oc2ccccc12,.,27%,1%,-1,-25%,-5
Cc1[nH]c(C)c(S(=O)(=O)N2CCN(c3ccccc3F)CC2)c1C(=O)N1CCCCC1,.,-3%,-1%,-5,i,-24
O=C(CC1Sc2ccccc2NC1=O)NNc1cc(Cl)ccc1Cl (stereo not drawn),.,-31%,.,36*,i,47
CC1(C)Cc2c(cnn2-c2ccc(F)cc2)C(NC(=O)CN2CCCC2=O)C1 (stereo not drawn),.,9%,-6%,4,i,4
SMILES,CBFb RUNX1 block,Integrin act MD,MBNL1-CUG inh,D3 ag,PTHR1 agonist,DRD3 antagonist
COCCN1C[C@@H](CO)O[C@@H](n2cnc3c(N4CCN(C)CC4)ncnc32)C1,.,.,.,0,i,1
COc1ccc(NC(=O)Cn2nnnc2-c2ccccc2F)c(C)c1,.,.,.,6,?,.
CC(C)(C)N/N=C/c1cc(Cl)cc([N+](=O)[O-])c1O,3%,7%,.,-16,-34%,-110*
Cc1ccc(C(=O)Sc2cccccc2=O)cc1,.,-72%,26%,-31,i,-94*
COC(=O)c1ccc(NC(=O)c2cccc(C)c2)cc1,.,14%,0%,-2,i,-52*
CC(=O)Nc1c(NC(C)C)c2ccccc2oc1=O,3%,18%,-3%,2,27%,-15
CCc1cccc(CC)c1NC(=O)C(CC)n1nc(C)n2c(cc3cc(C)ccc32)c1=O (stereo not drawn),.,.,.,-2,i,.
CCOC(=O)C1CCN(Cc2ccc3ccccc3c2)CC1,.,18%,0%,-26,-15%,-75*
Cc1cccc(C)c1NC(=O)c1nc(S(=O)(=O)Cc2ccccc2)ncc1Cl,.,-74%,-2%,-23,-20%,-64*
COc1cc(C(=O)OCCN2CCOCC2)cc(OC)c1OC,5%,13%,-8%,2,-23%,-7
Cc1ccc(Oc2ncccc2C(=O)NCC(=O)O)cc1,9%,22%,-11%,-7,i,?
COc1cccc(C2NC(c3cccc(OC)c3O)C(C)C(=O)C2C)c1O (stereo not drawn),-2%,-13%[7.66 µM],-7%,30*,i,13
COc1ccc(CC2(CO)COc3ccccc3C2=O)cc1 (stereo not drawn),.,-2%,.,-24,-17%,-21
Cc1cc(C)c(OCCNCc2ccccc2)c(C)c1,.,-37%,-8%,-13,9%,-15
C=CCN1c2ccccc2[C@]23C[C@@H](C(=O)OC)N(S(=O)(=O)c4ccc5c(c4)OCCN5C)C2=NC(C(=O)OC)=C(C(=O)OC)[C@H]13,2%[13.1 µM],.,.,.,.,.
O=C(NC(c1ccc(Cl)cc1)c1ccsc1)C1CCN(Cc2ccc(Oc3ccccc3)cc2)CC1 (stereo not drawn),.,.,.,-18,-7%,-64*
c1ccc(N2CC3COc4ccccc4C3=N2)cc1 (stereo not drawn),.,-8%,.,7,-17%,2
COc1cc(C(=O)OCCc2cc3ccccc3c(=O)o2)cc(OC)c1OC,.,-28%,.,34*,-2%,63
Nc1nonc1-n1nnc(C(=O)N/N=C/c2c(Cl)cccc2Cl)c1CSC1=NCCS1,7%,-20%,7%,-2,-15%,-53*
CCN(CC1CCCN(CCc2cccc(F)c2)C1)C(=O)c1ccoc1C (stereo not drawn),.,-13%,.,-5,-9%,-51*
CC(C)Cc1ccc(C(C)NC(=O)c2ccc(=O)[nH]c2)cc1 (stereo not drawn),-4%,0%,-3%,4,-20%,-8
Cc1ccc(Nc2nc(C)nc3c2oc2ccccc23)cc1,6%,8%,-1%,9,-15%,37
COc1ccc(-c2ccc3c(c2)S(=O)(=O)c2cccc(C(=O)NC[C@@H]4CCCO4)c2C3=O)cc1OC,.,-20%,.,37*,i,82
